From ChEMBL document CHEMBL3988442, “University of Dundee, Small-Polar-MMV Screening Library” (2021)

Experiments:
[1] = target: T1, Aspartate--tRNA(Asp/Asn) ligase (Mycobacterium tuberculosis (strain ATCC 25618 / H37Rv)) (UniProt P9WFW3); experiment: Assay for Asp RNA synthetase-1 from Mycobacterium tuberculosis; assay type: functional; parameters: scale not given: direction of the effect not stated beside the values; conditions: 30 µM; note: in the data most compounds retested in dose-response had high values
T1 sequence (whole entry): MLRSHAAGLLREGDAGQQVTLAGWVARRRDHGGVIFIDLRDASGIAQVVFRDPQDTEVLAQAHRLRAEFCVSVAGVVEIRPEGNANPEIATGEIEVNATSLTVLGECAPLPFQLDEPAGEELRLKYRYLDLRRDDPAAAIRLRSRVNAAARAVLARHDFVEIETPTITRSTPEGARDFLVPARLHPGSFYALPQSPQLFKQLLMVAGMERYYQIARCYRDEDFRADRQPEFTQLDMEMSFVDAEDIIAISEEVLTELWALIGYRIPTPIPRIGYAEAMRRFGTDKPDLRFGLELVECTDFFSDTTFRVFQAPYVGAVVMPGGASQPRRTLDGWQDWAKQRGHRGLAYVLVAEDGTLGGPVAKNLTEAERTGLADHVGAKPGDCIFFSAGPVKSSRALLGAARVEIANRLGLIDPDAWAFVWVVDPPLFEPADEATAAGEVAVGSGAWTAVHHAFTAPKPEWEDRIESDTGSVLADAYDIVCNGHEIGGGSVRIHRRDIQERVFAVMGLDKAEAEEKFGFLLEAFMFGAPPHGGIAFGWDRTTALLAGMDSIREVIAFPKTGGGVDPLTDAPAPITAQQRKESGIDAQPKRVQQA

[2] = target: Shiga toxin 2 (Escherichia coli O157:H7) (UniProt P09385+P09386); experiment: E. coli 0.157:H7 Shiga Toxin SOP - stx2 screening assay; assay type: functional; parameters: scale not given: direction of the effect not stated beside the values; conditions: 30 µM

## O=C(NCc1cc[nH]n1)NCC(c1ccco1)N1CCCC1 (stereo unspecified)
[1]
  Percent Effect: 0.607%
[2]
  Percent Effect: 4.49%

## Clc1cc(CN2CCCC2Cn2cncn2)c2ncccc2c1 (stereo unspecified)
[1]
  Percent Effect: -0.0583%
[2]
  Percent Effect: 6.1%

## O=S(=O)(NCC1CCOc2ccccc2C1)N1CCOCC1 (stereo unspecified)
[1]
  Percent Effect: 6.99%
[2]
  Percent Effect: -16%
